Where “and” joins values, the source holds several entries; their conditions need not be identical. Identical values can stand only once. The panel holds about 83,000 compounds, 20% with a hit somewhere; the sample as a whole holds those more often.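 Step 1: grow cells in 96-well plates. Step 2: add test compound at a single concentration. Step 3: incubate 48 h. Step 4: record percent growth.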 Calls of active or inactive are those of the source. Rule for the calls: active = growth percent below 10; inactive = the rest.

This experiment has as its system MDA-MB-468 breast. The experiment in a line: NCI-60 one-dose screen, 48 h (100 = growth as untreated, 0 = no growth, -100 = all killed). Conditions: 10 µM unless noted.
In the case of `COc1cc(-c2nn(-c3ccc(Br)cc3)cc2CO)ccc1O`, the growth is 96.1% (inactive). Next, `O=C(/C=C\c1ccccc1)N1c2ccccc2CC1c1c[nH]c2ccccc12` (centres undefined): 80.6% (inactive).

Turning to `Cc1cc(C)c2c(Nc3ncnc4c3sc3nc(C)cc(C)c34)n[nH]c2n1`, the growth is 92.2% (inactive).

`Oc1ccc(/C=N\Nc2ccccn2)c(O)c1`: the growth was 9.5% (active). Next, `CC1(C)N=C(N)N=C(N)N1c1cccc(CCCCc2ccccc2)c1`: -57.7% (active). For `CCN(CC)CCOc1nc2ccccc2c2c1-c1ccc(OC)cc1C2=O`, the growth was 14.3% (inactive). `Cc1cc2c(c(C)c1Cl)C(=O)/C(=C/c1cccc([N+](=O)[O-])c1)O2`: the growth is 92.2% (inactive).

Regarding `Cc1ccc2[nH]c(=O)c3c(c2c1)Oc1ncn2nc(-c4ccco4)nc2c1C3c1ccc(Cl)cc1` (centres undefined), the growth is 96.4% (inactive). The figure for `O=C(Nc1ccc(-n2cc(-c3ccncc3)c(-c3ccc(Cl)c(O)c3)n2)cc1)N1CCOCC1` is 112% (inactive); for `CN(C)CCS(=O)(=O)CCN(C)C` it is 105% (inactive); for `CCCC(=O)NC(c1cccnc1)c1cc(Cl)c2cccnc2c1O` (centres undefined) it is 30.2% (inactive). Next, `O=C1c2ccccc2C(=Cc2ccccc2)c2ccccc21`: -7.09% (active); `Cc1ccc(Nc2ncnc3c2sc2ncccc23)cc1`: 93% (inactive).

On to `Cn1cnc2c(N3CCN(C(=O)OCc4ccc5c(Cl)cc(Cl)c(O)c5n4)CC3)nc(Cl)nc21`, for which the growth was 72.5% (inactive). As to `S=C=Nc1ccc(N2CCOCC2)cc1`, the growth is 87% (inactive). Next, `Cc1ccc(-c2nc3nc(-c4ccccc4)nc(N4CCCNCC4)c3o2)cc1`: -67.5% (active).

On to `Cc1cnc(Nc2ccc(N3CCN(C)CC3)cc2)nc1Nc1ccc(Cl)c(NS(=O)(=O)C(C)(C)C)c1`, for which the growth is 14.9% (inactive).

With `O=[N+]([O-])c1ccc(C=C2C(Cl)=C(Cl)C(Cl)=C2Cl)cc1`, the growth is 48.3% (inactive). Next, `C=C1CCC2C(C)(CO)C(O)CCC2(C)C1C/C=C1/C(=O)OCC1O/C=C/c1ccccc1` (centres undefined): 80.5% (inactive). The figure for `NC(N)=NC1CCCCC1` is 88.8% (inactive). For `CC(C)(C)n1cc(-c2ccnc(NCCCNS(=O)(=O)c3ccc(Cl)cc3)c2)c(-c2cccc(O)c2)n1`, the growth was -44.5% (active). For the compound `COCc1cnccc1NC1CCCCCC1`, the growth was 102% (inactive). In the case of `O=[N+]([O-])c1ccccc1Nc1ccc2ccccc2c1`, the growth is 80.4% (inactive). The figure for `COc1ccc(C(C)=O)cc1N1C(=O)C2C(C1=O)C1(c3ccccc3)C(=O)C2(c2ccccc2)C(c2ccc(C)cc2)=C1c1ccc(C)cc1` (centres undefined) is 13.9% (inactive); for `C=C1C(=O)O[C@H]2[C@H]1CC/C(COC(=O)N[C@H](Cc1c[nH]c3ccccc13)C(=O)OC)=C\CC[C@@]1(C)O[C@@H]21` it is 22.5% (inactive). The figure for `COc1cc(CNC(=O)/C=C/c2ccccc2)ccc1OCC(=O)NO` is 92.5% (inactive); for `COC(=O)[C@]12CC[C@@H](C)[C@H](C)[C@@H]1C1=CC[C@@H]3[C@@](C)(CC#N)C4=C(C[C@@]3(C)[C@]1(C)CC2)OC[C@]4(C)C=O` it is -83% (active).

As for `COc1cccc(-c2cc(-c3cc4ccccc4oc3=O)nc(N)n2)c1`, the growth is 92.7% (inactive).

Take `COC(=O)c1nc(-c2ccc(C)cc2)oc1S(=O)(=O)N1CCN(c2oc(-c3ccccc3)nc2C#N)CC1`: the growth is 93.9% (inactive). The figure for `COc1ccc2oc3c4[nH]c5ccccc5c4c4c(c3c2c1)C(=O)N(O)C4=O` is 104% (inactive).

`CCC(=O)NC(O)C(Cl)(Cl)C(C)Cl` (centres undefined): the growth was 92.5% (inactive).

For the compound `CCN(CC)CC(=O)Nc1c(C)cccc1C`, the growth is 101% (inactive). For `CCN(CC)CCCNc1c2ccc(Cl)cc2nc2ccc(OC)cc12`, the growth was -34.6% (active). The figure for `Cc1ccc2oc(=O)cc(-c3cc(-c4cc5ccccc5oc4=O)nc(N)c3C#N)c2c1` is 68.7% (inactive). On to `Fc1ccc(-c2cc3nc(C(Cl)Cl)nc(-c4ccco4)n3n2)cc1`, for which the growth was -43.6% (active).

Turning to `N#C/C(=C1C=C/C(=N\O)C(Cl)=C\1)c1ccccc1`, the growth is 41.2% (inactive). With `O=c1oc2ccccc2cc1-c1nn(-c2ccccc2)cc1-c1nn[nH]n1`, the growth was 104% (inactive). Next, `CN(C)CCOC1(Cc2ccc(Cl)cc2Cl)CCC(C(C)(C)C)CC1` (centres undefined): -77.6% (active) and -87.3% (active). The figure for `NNC(=O)c1nc2ccccc2[nH]1` is 126% (inactive).

The values above are taken from PubChem BioAssay (NCI).
